# eIF4H inh – human eIF4H binding inhibitors, primary screen, translation initiation inhibitor project, biochemical, uHTS, fluorescence polarization; Eukaryotic translation initiation factor 4H (Homo sapiens), Q15056; eIF4H fluorescence polarization binding assay; inhibition, % at 35 µM; hit rate 0.94% among 290,000;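 note: calls also rest on retests at 20 µM and on dose response follow-up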
# ABCB6 inh 2 – ABCB6 transporter inhibitors, primary screen, K562-ABCB6 cells, flow cytometry, MLPCN library | K562-ABCB6 porphyrin accumulation, 1 h; hits give low values | ATP-binding cassette sub-family B member 6 (Homo sapiens), Q9NP58 | fluorescence ratio to DMSO, % at 10 µM | hit rate 0.19% among 360,000 | AID 602162, 2011;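 active = fluorescence ratio to DMSO below 75%, the collection mean minus 3 SD; inconclusive = too few cells collected in the well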;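 note: signal is porphyrin accumulated inside mitochondria; 100% equals median channel fluorescence of DMSO control wells; lower ratio means ABCB6 inhibition with less porphyrin fluorescence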
# PHOSPHO1 block – PubChem AID 1565; recombinant PHOSPHO1, absorbance phosphatase assay; hit rate 1.1% among 290,000; inhibition, % at 13.3 µM; Phosphoethanolamine/phosphocholine phosphatase (Homo sapiens), Q8TCT1; in the data active = inhibition above about 60%
# Target sequence (Q8TCT1 whole entry, looked up): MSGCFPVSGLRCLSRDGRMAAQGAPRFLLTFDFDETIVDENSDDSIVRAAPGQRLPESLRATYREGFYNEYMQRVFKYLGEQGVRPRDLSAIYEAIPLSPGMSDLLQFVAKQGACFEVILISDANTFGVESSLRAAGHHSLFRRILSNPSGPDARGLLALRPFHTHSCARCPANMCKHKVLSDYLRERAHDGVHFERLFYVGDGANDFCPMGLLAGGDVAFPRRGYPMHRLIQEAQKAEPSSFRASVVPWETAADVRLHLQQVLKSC
# PABP FP inh – PABP poly(A) RNA binding inhibitors, primary screen, biochemical, fluorescence polarization, uHTS | Polyadenylate-binding protein 1 (Homo sapiens), P11940 | calls only at 35 µM | hit rate 1% among 290,000 | AID 2014, 2009;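 note: calls also rest on retests at 20 µM and on dose response follow-up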
# MLLE-PAM2 inh – inhibitors of PABP1 MLLE–PAM2 peptide binding, primary screen, biochemical, fluorescence polarization, FITC-PAM2, GST-MLLE; inhibition, % at 20 µM; Polyadenylate-binding protein 1 (Homo sapiens), P11940; AID 588489, 2011; hit rate 0.36% among 360,000; in the data active = inhibition above about 35%, passing the limit was not always enough;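 note: plate controls were DMSO wells with GST-MLLE for no effect and wells lacking GST-MLLE protein for full effect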
# AI-2 QS mod – Vibrio harveyi AI-2 quorum sensing modulators, primary screen, JMH597 strain, luminescence/OD600 ratio; Vibrio harveyi JMH597 AI-2 luminescence/OD600 ratio, 9 h; hits give low values; strain lacks LuxN and CqsS sensors; 0 = neutral-control median; activity change, % at 7.5 µM; hit rate 0.4% among 300,000; in the data active = activity change below about -75%, passing the limit was not always enough; inconclusive = no clear call, values can overlap the other calls;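 note: luminescence divided by OD600 gain over 9 h not by final OD600 alone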
# Active calls of the source: *; i = inactive; ? = inconclusive; . = no result shown; + = active, no number. A selection: hits, their analogues and other compounds. The true share with any hit is near 2.6%. Unless noted, the rule behind the calls is not given here.
SMILES,eIF4H inh,ABCB6 inh 2,PHOSPHO1 block,PABP FP inh,MLLE-PAM2 inh,AI-2 QS mod
COCC(=O)Nc1nnc(COc2ccc(Cl)cc2)s1,2,99,8,i,-7,25
C#Cc1ccc([C@@H]2C=C(C(=O)OCC=C)O[C@H](OCC)[C@H]2CCCO)cc1,88*,100,26,i,7,2
O=C(Nc1cccc(Cl)c1)Nc1sccc1-c1nc2ccccc2s1,79,105,-22,+,-100,49
Cc1ccc(-n2c(COc3ccccc3)nnc2SCC(=O)O)cc1,.,97,.,.,-14,.
Cc1ccc(CCC(=O)Nc2ccc(S(N)(=O)=O)cc2)o1,3,94,-1,i,17,23
CN1CCN(c2cc(CNC[C@H]3O[C@@H](n4cnc5c(=O)[nH]c(N)nc54)[C@H](O)[C@@H]3O)ccc2F)CC1,.,99,.,.,-3,.
O=C(NCCN1CCC(n2c(=O)[nH]c3ccccc32)CC1)c1ccc(C(F)(F)F)cc1C(F)(F)F,.,94,.,.,.,.
O=C(CSc1n[nH]c(=O)[nH]c1=O)Nc1ccc2c(c1)C(=O)c1ccccc1C2=O,98*,99,-31,+,13,20
Cc1cccnc1NC(=S)NC(=O)c1oc2ccccc2c1C,3,105,16,i,40*,21
CC(=O)Nc1cc(-c2ccccc2)ccc1O,3,92,90*,i,-111,1
Cc1cc(C(=O)NCc2ccc(C(=O)O)o2)c(C)o1,74,106,10,+,6,-4
CC(C)C1Cc2[nH]c(=S)[nH]c(=O)c2C(c2ccc(F)cc2)O1 (centres undefined),.,99,.,.,21,.
Cc1cc(O)c(-c2cc(C(=O)NCc3ccc4c(c3)OCO4)[nH]n2)cc1C,7,59*,13,i,-1,31
Cc1cc(C)n2nc3nc(N4CCCCC4)nc(-c4ccco4)c3c2n1,72*,102,42,+,3,17
COc1ccc(-n2nc(C(=O)NCC(=O)NCC3CCCO3)c3ccccc3c2=O)cc1 (centres undefined),-8,97,-5,i,4,17
CCCCC(=O)Nc1sc(C(=O)N(CC)CC)c(C)c1C(=O)OC,-2,97,-18,i,34,-17
CCc1ccc(OCc2n[nH]c(=S)n2Cc2ccccc2)cc1,-3,100,90*,i,-62,24
CC1=C(C(=O)N(C(C)C)C(C)C)CC(CC(=O)NCCN2CCOCC2)C(=O)N1Cc1ccc(F)cc1 (centres undefined),.,101,.,.,-8,.
CCOc1cc(N2CCOCC2)c(OCC)cc1NC(=O)CN1CCCC(C)C1 (centres undefined),?,101,-7,+,-10,10
CCCC(C(=O)NCCC(C)C)N(Cc1ccccc1)C(=O)c1snc(C(N)=O)c1N (centres undefined),-2,99,24,i,4,1
CN(C)c1ccc(N=Nc2ccc(C(=O)O)cc2)cc1,70*,97,35,+,-16,24
O=C(CSc1nnc2c3ccccc3c3ccccc3c2n1)Nc1ccccc1F,85*,120,94*,i,-10,36
O=C(CSc1ncn(-c2ccccc2)n1)Nc1nc2c(s1)CCCC2,74*,83,6,+,19,19
C=C(C)C(=O)Nc1cccc(C2=NOC3(C2)C[C@@H](C(N)=O)N(C(=O)CC(c2ccccc2)c2ccccc2)C3)c1 (some centres undefined),90*,98,4,+,2,15
Fc1cccc(CSc2nc3ccncc3[nH]2)c1,-3,96,4,i,-18,-25
SMILES,eIF4H inh,ABCB6 inh 2,PHOSPHO1 block,PABP FP inh,MLLE-PAM2 inh,AI-2 QS mod
O=C(c1nc2ccccn2c1CN1CCCC(O)C1)N1CCN(C2CCCCC2)CC1 (centres undefined),22,100,38,i,42*,10
CCN(CC)C(=O)CC(c1cc(OC)c(OC)c(OC)c1)c1c(OC)cc(OC)c2ccc(=O)oc12 (centres undefined),-2,98,4,i,-8,-11
Cc1cc(C(=O)CSc2nnc(-c3ccccc3)n2C)c(C)n1C,8,96,24,i,5,33
Oc1c(C=Nc2ccccc2Cl)[nH]c2ccccc12,-3,99,63*,i,43*,5
Cc1noc(C)c1CSc1nnc(-c2ccccc2)n1Cc1ccco1,6,88,45,i,-73,12
COC(=O)[C@]12CCCCC=C1N(Cc1ccccc1)C(=O)[C@H](CC(=O)N1CCSCC1)C2,.,92,.,.,.,.
COC(=O)c1ccc(CNc2ccc(C(C)=O)cc2)cc1,.,98,.,.,-11,.
Cc1ccccc1/C=N/n1c(-c2cc(-c3ccccc3)n[nH]2)n[nH]c1=S,-18,104,-15,i,-64,2
Cc1ccc(S(=O)(=O)N/N=C/c2cc(Br)c(C)o2)cc1,38,90,91*,i,-27,-2
CCOC(=O)C1=CCN(S(=O)(=O)c2ccccc2F)C1c1ccccc1 (centres undefined),.,96,.,.,-3,.
CCOC(=O)CSc1ccc(S(=O)(=O)N2CCCC2)cc1[N+](=O)[O-],+,99,-13,+,11,43
CCc1nc2ccc(C(=O)NCCCN3CCCC3=O)cn2c1N(C)C(=O)COc1ccccc1,.,108,.,.,5,.
COC(=O)c1c(NC(=O)c2cccc([N+](=O)[O-])c2)sc(C(N)=O)c1C,63*,103,-13,+,5,28
CCn1c(CSc2nc3ccccc3s2)nnc1SCC(=O)c1ccc(O)cc1O,6,98,83*,i,-68,2
CC(Oc1ccc2c(-c3ccccc3)cc(=O)oc2c1)C(=O)NC(Cc1c[nH]c2ccc(O)cc12)C(=O)O (centres undefined),86*,101,8,+,-9,24
COC(=O)c1ccc2nc(C3CCCCC3)c(Cc3ccccc3)n2c1,.,101,.,.,27,.
Cc1cc(C)c(NC(=O)NC(=O)c2ccc(F)cc2)c(C)n1,76*,96,22,+,4,21
Cc1cc2cc(CNC(=O)Cc3ccc([N+](=O)[O-])cc3)ccc2n1C,47,100,27,i,40*,8
Cc1cc(C)c(C(O)c2ncc(-c3cccc4ccccc34)[nH]2)c(C)c1 (centres undefined),.,101,.,.,-2,.
CC(C)c1ccc(C(=O)NC2=NCCS2)cc1,-4,102,-6,i,25,12
CN1CCN(C(=O)CCn2c(=S)[nH]c3ccccc3c2=O)CC1,.,92,.,.,-23,.
Cc1ccc(S(=O)(=O)N(C)C)cc1NC(=S)NNC(=O)C(N)=O,9,96,38,+,-28,22

# Screens (PubChem BioAssay)
